For 5 compounds, inhibition results are on record in PubChem BioAssay AID920 (The Scripps Research Institute Molecular Screening Center, 2007).

The campaign covered roughly 200,000 compounds. About 700 (0.35%) were called active. The sample as a whole holds a higher share of actives than the screen did. Values without a mark were called inactive.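 How the source made its calls: active means inhibition above a set limit, the mean inhibition across all tested compounds plus 3 SD (cut at about 34% in these data); inactive means the rest.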

The nature of this assay: blockers of IFN-gamma driven STAT1 reporter – cell-based, HTS, luciferase reporter, primary screen (AID 920).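 Further: 0% = IFN-gamma with DMSO and 100% = IFN-gamma with 300 µM nifuroxazide.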 As to conditions: NIH 3T3 STAT1-luciferase reporter, luminescence, at 5.5 µM, hits give high values.
For the compound `Cc1nc2ccc(N3CCN(C)CC3)cc2nc1C`, the inhibition is -26.2%.

As for `CN(C)/C=C(\C=[N+](C)C)c1[nH]ncc1[N+](=O)[O-]`, the inhibition is -9.13%.

Regarding `COc1cccc(-c2nc3ccc(N4CCN(C)CC4)cc3[nH]2)c1`, the inhibition is 63.1% (active).

Consider `COc1ccc(CCn2c(O)c(C=NCCCn3ccnc3)c(=O)[nH]c2=O)cc1OC`, for which the inhibition is -4.43%.

As to `CN1CCN(c2cc(N3CCNCC3)ccc2[N+](=O)[O-])CC1`, the inhibition is 12.4%.
